High-throughput results from PubChem.
Compounds with a hit are over-represented: about 4.9% of the library has one in this group of screens.
Platelet DG rel = inhibitors of platelet dense granule secretion, primary screen, cell-based, MLPCN, human platelets | inhibition, %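 (compounds screened at 7.5 µM in platelet-rich plasma)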 | human platelet-rich plasma, SFLLRN dense granule ATP release, luminescence | actives 0.22% (n = 300,000);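 active = mean replicate score, as percent of positive control, at or above 50; inconclusive = mean below 50 but at least one replicate at or above 50; inactive = mean and every replicate below 50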
HSP90 refold inh = HSP90 inhibitors, primary screen, cell lysate, luminescence; Heat shock protein HSP 90 (rabbit reticulocyte lysate; luciferase refolding); Rabbit reticulocyte lysate, luciferase refolding luminescence, 3 h; inhibition, % at 5.6 µM; actives 0.91% (n = 290,000); AID 1789, 2009;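 active = inhibition above the screen-wide mean plus 3 SD, computed separately per campaign, cut at about 16% in these data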;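 note: 0% = DMSO wells and 100% = 60 µM geldanamycin wells; inhibitors lower the luminescence because luciferase stays unfolded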
HSF1 inhib = HSF1 inhibitors in luciferase reporter cells, primary screen, cell-based, NIH3T3, luminescence. NIH3T3-HGL HSE-luciferase, MG132-induced, luminescence 8 h; hits give low values. activity change, negative = inhibition, % at 7.5 µM (by protocol). actives 0.77% (n = 300,000);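 active = more than half of replicate wells show activity change below -50%, luminescence cut by over half; inconclusive = some wells, but at most half, below -50%; inactive = no replicate well below -50%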;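 note: luciferase reports HSF-1 transcriptional activity via heat shock element; 0% = median of DMSO wells and -100% = zero luminescence signal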
dFosB act-1 = activators of delta FosB homodimer, primary screen, biochemical, fluorescence polarization, TAMRA-CDK5 oligo, single point; purified delta FosB; percent of positive-control signal above neutral wells; activation, % at 25 µM; actives 0.99% (n = 340,000); AID 493131, 2011;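 active = mean activation above about 17%, with every replicate also reaching it, limit read from the data, passing the limit was not always enough; inconclusive = only one of the two conditions met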
Target sequence (P13346 whole entry, looked up): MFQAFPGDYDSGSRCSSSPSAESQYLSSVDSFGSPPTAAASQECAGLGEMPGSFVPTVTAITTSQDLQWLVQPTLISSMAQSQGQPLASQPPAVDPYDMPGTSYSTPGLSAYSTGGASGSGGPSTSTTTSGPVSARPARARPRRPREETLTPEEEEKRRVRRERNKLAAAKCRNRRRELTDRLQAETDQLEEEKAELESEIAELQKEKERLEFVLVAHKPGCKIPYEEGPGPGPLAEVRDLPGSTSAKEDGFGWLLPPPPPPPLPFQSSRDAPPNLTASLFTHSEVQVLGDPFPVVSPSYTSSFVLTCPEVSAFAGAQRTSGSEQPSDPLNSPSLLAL
HSF-1 act = HSF-1 activators, primary screen, NIH3T3-HGL cells, MG132 stress, luminescence, single point; activation, % at 9 µM; NIH3T3-HGL HSF-1 luciferase reporter, 8 h; 100% = twice DMSO control signal; actives 1.7% (n = 300,000);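 active = mean replicate activation of at least 50% with a set share of replicates each reaching 50%; inconclusive = only one of those two conditions met; inactive = mean below 50% and too few replicates reaching it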;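 note: 0% = median of the neutral control wells and 100% = twice that signal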
MPTP block = mitochondrial permeability transition pore inhibitors, primary screen, biochemical, isolated mouse mitochondria, absorbance | actives 1.4% (n = 360,000) | inhibition, % at 10 µM | Ca2+ swelling absorbance, 30 min;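 active = inhibition of 50% or more, scaled per plate between neutral and stimulator controls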;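 note: 0% = DMSO wells given calcium and 100% = 1 mM EGTA wells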
dFosB act-2 = activators of mouse delta FosB DNA binding, confirmation, biochemical, fluorescence polarization, TAMRA-CDK5 oligo, cherry-picked samples; 2,400 tested, under 10 active; activation, % at 24.9 µM; purified delta FosB; normalised: neutral wells 0, positive control 100; AID 588690, 2011; shares compounds with dFosB act-1;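 active = highest replicate activation at or above 34% and every replicate reaching that threshold; inconclusive = meets only one of the two criteria; inactive = meets neither criterion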;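 note: higher polarization means more probe DNA bound by delta FosB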
An asterisk follows results filed as active; ? = inconclusive; nt = no result given.

SMILES | Platelet DG rel | HSP90 refold inh | HSF1 inhib | dFosB act-1 | HSF-1 act | MPTP block | dFosB act-2
O=C(Nc1cccc(S(=O)(=O)N2CCCC2)c1)c1ccco1 | nt | nt | nt | -4 | nt | 0 | nt
COc1ccc(NC(=O)c2c[nH]c(=O)n(-c3ccc(C)c(C)c3)c2=O)c(OC)c1 | nt | nt | nt | 35* | nt | -1 | 4
Cc1c(C(=O)OC/C(O)=C(\C#N)c2nc3ccccc3[nH]2)oc2ccccc12 | 0 | 6 | -6 | 45* | -19 | 6 | -9
Nc1ccc2c(c1)N1CCN=C1S2 | 20 | 1 | -16 | -6 | 5 | 0 | nt
O=C(CC(NC(=O)c1ccccc1Cl)c1ccccc1)NCCc1ccc(Cl)cc1 (configuration not stated) | 4 | 2 | -1 | 25* | 21 | 2 | 0
CC1=NN(C(N)=S)C(=O)C1N=Nc1cccc(Cl)c1C (configuration not stated) | -6 | 4 | 12 | 4 | 15 | 9 | nt
CC(=O)Nc1ccc(NC(=O)c2cc(-c3ccc(C)c(C)c3O)n[nH]2)cc1 | -2 | -1 | 3 | 68* | 14 | 1 | 0
C[C@H](CO)N1C[C@H](C)[C@H](CN(C)C(=O)Cc2ccccc2)OCc2cnnn2CCCC1=O | nt | nt | nt | nt | nt | -2 | nt
COc1ccc(C(=O)Nc2cccc(-c3cc4ccccc4oc3=O)c2)cc1[N+](=O)[O-] | nt | 2 | nt | 52* | nt | -18 | 5
Cc1oc2c(c(=O)c1C)C(=O)CC(c1ccccc1)C2 (configuration not stated) | 15 | 0 | -3 | -6 | -6 | 1 | nt
CCOC(=O)C1CCN(c2ncnc3c2cnn3-c2ccc(Cl)cc2)CC1 | -1 | 2 | -7 | -8 | -18 | -2 | nt
CC(C)(C)OC(=O)N1CCN(C(=O)Nc2ccc3c(c2)OCCO3)CC1 | 2 | 5 | -25 | 1 | -20 | 1 | nt
CCCOc1ccc(-c2c(C(=O)N/N=C/c3ccccc3)nnn2-c2nonc2N)cc1 | 10 | 0 | 11 | 30* | 12 | 1 | -1
CC1(C(=O)Nc2cccc(C#N)c2)CCN1C(=O)c1ccccc1CCc1ccccc1 (configuration not stated) | nt | nt | nt | nt | nt | 1 | nt
COc1ccc(-c2nc(CS(=O)(=O)CC(=O)Nc3ccc(Cl)cc3)c(C)o2)cc1 | 1 | -7 | 21 | 45* | 27 | 1 | 2
CC(C)(C)OC(=O)C[C@H]1C/C=C\C[C@H](CC(=O)N(CCO)Cc2ccccc2)C(=O)N[C@H](C(C)(C)C)COC1=O | nt | nt | nt | -6 | nt | -1 | nt
COc1ccc(C(CNC(=O)c2oc3ccc(OC)cc3c2C)N2CCCC2)cc1 (configuration not stated) | -2 | nt | 3 | 10 | 8 | 3 | nt
O=Cc1sc(N2CCOCC2)nc1-c1ccccc1 | -1 | -3 | -3 | nt | 6 | nt | nt
Cc1nn(Cc2c(Cl)cccc2Cl)c(Cl)c1/C=N/NC(=O)c1cccnc1 | 1 | -3 | 12 | 56* | 7 | 1 | 4
S=C(c1ccc(-c2cccc(Cl)c2)o1)N1CCOCC1 | 3 | 5 | 37 | -6 | 49 | 4 | nt
O=c1c2ccccc2nc(SCc2ccccc2)n1Cc1ccco1 | -10 | -2 | 8 | -14 | -6 | 1 | nt
O=C(Nc1ccc([N+](=O)[O-])cc1Br)c1cc2ccccc2nc1Cl | 4 | -4 | -3 | 113* | -10 | 1 | -6
C#CCn1c(=NC(=O)c2ccco2)sc2cccc(Cl)c21 | 0 | -2 | -19 | 26* | -40 | 1 | 4
O=C1N(Cc2cccnc2)C[C@@H]2C[C@@H](c3cccc(Oc4ccccc4)c3)N3CCC[C@@]123 | 4 | 0 | 8 | -6 | 4 | 3 | nt
